Experimental findings from PubChem BioAssay AID431 (Sanford-Burnham Center for Chemical Genomics, 2006) are described below.

About 1,100 (1.7%) of roughly 63,000 compounds were called active. What follows is part of a selection rich in actives, with near analogues and random picks from the rest. Results with a measured potency or affinity are listed apart. Unmarked numbers belong to inactive results.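 Rule for the calls: active = compounds whose percent cytotoxicity in the single-dose primary screen, scaled between solvent and toxic-drug controls, exceeds 50; inactive = the rest.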

A short description of this experiment: cytotoxicity in KRAS-transformed pancreatic duct cells, primary screen, cell-based, fluorescence, HTS (AID 431).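 Note: 0% = DMSO solvent wells and 100% = doxorubicin-treated wells.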 Particulars: HPDE-C7K KRASV12 cells, Alamar Blue viability, 48 h; at 10 µM; stronger effect = higher value. A general note: Resazurin is reduced to fluorescent resorufin, in cell work by metabolically active cells.
With `CCCn1nc(CC(=O)O)c2ccccc2c1=O`, the cytotoxicity was 0.6%. With `COc1ccc2cc(CN(CCc3ccccc3)Cc3nnnn3Cc3ccco3)c(=O)[nH]c2c1`, the cytotoxicity was 33.5%. As for `CC[C@H](C)C(=O)O[C@H]1C[C@@H](C)C=C2C=C[C@H](C)[C@H](CC[C@@H]3C[C@@H](O)CC(=O)O3)[C@H]21`, the cytotoxicity was 55.1% (active). `O=C(NCc1ccco1)C1CCN(c2nnc(-n3cccc3)s2)CC1`: the cytotoxicity is -3.4%. As to `CCOC(=O)/C=C(\C)Sc1cc(=O)oc2ccccc12`, the cytotoxicity is 77.6% (active). In the case of `CCOc1ccc(-c2n[nH]c(C)c2Oc2ccccc2OC)c(O)c1` it was 2.5%. In the case of `Cc1c(NC(=O)c2ccc(Br)o2)c(=O)n(-c2ccccc2)n1C` it was 12.6%; in that of `COc1ccc(N(CC(=O)Nc2ccc(C)cn2)S(=O)(=O)c2c(C)noc2C)cc1`, -11.9%; in that of `CN1C(=O)CSc2ccc(NC(=O)Nc3ccccn3)cc21`, -13.1%.

For `C=C(C)COc1ccc(-c2nc(N)nc(C)c2Oc2ccccc2OC)c(O)c1`, the cytotoxicity was 1.4%. In the case of `CCN=C1SC(C(N)=O)CC(=O)N1CC` (stereo not drawn) it was 0.6%; in that of `Cc1ccccc1N1CCN(C(=O)C2CCCCC2)CC1`, -1%. Turning to `CCOC(=O)c1c(N)sc2c(O)c(Br)ccc12`, the cytotoxicity is 13.7%.

For `CCOC(=O)C1CCN(c2nc3ccccc3nc2C(C#N)C(=O)OC(C)COC)CC1` (stereo not drawn), the cytotoxicity was 6.6%. With `COc1ccccc1N=c1oc2cc(O)ccc2cc1C(=O)NCC1CCCO1` (stereo not drawn), the cytotoxicity was 7%.

Regarding `Cc1cc(NC(=O)c2cc3n(n2)C(C(F)(F)F)CC(c2ccc(Cl)c(Cl)c2)N3)no1` (stereo not drawn), the cytotoxicity was 14.7%. In the case of `Cc1cc(C)c2c(CN3CCN(C/C=C/c4ccccc4)CC3)cc(=O)oc2c1` it was 72.7% (active).

Turning to `O=C(CSc1nc(Nc2ccccc2)nc(N2CCOCC2)n1)Nc1ccc2c(c1)OCCO2`, the cytotoxicity is 11.5%. Turning to `N=c1c(C(=O)NCc2ccccc2)cc2c(=O)n3ccccc3nc2n1Cc1ccco1`, the cytotoxicity was 38.6%. As to `CC(=O)O[C@]1(C(C)=O)CC[C@H]2[C@@H]3C[C@H](C)C4=CC(=O)CC[C@]4(C)[C@H]3CC[C@@]21C`, the cytotoxicity was 3.4%. Regarding `COc1cc2c(=O)n(Cc3ccccc3)c(=O)n(CC(=O)C(C)(C)C)c2cc1OC`, the cytotoxicity is -1.3%. As to `COc1ccc(CCN2C(=O)c3[nH]nc(-c4ccccc4O)c3C2c2ccccc2)cc1OC` (stereo not drawn), the cytotoxicity was 24%. With `Cn1c(=O)c2c(nc(NCCCN3CCOCC3)n2Cc2ccc(Cl)c(Cl)c2)n(C)c1=O`, the cytotoxicity is -1.2%. For `COc1cccc(N2CC(O)=C(c3nc4ccccc4c(=O)[nH]3)C2=N)c1`, the cytotoxicity is 28%.

As to `Cc1cccc(C)c1NC(=O)CSc1nnc(Cn2nnc(-c3ccccc3)n2)n1-c1ccccc1`, the cytotoxicity is -8.4%. Regarding `CCOC(=O)CSC1=C(C#N)C(=O)NC(c2ccc(OC)c(OC)c2)S1` (stereo not drawn), the cytotoxicity was 70.5% (active). For `COc1ccc(C2C3=C(CCCC3=O)Nc3nc(C(F)(F)F)nn32)cc1OC` (stereo not drawn), the cytotoxicity was -12.5%. On to `CCOc1ccc(NS(=O)(=O)c2cc(Cl)ccc2OC)cc1`, for which the cytotoxicity is -5.4%. For the compound `Cc1ccc(C)c(S(=O)(=O)C(C#N)c2nc3ccccc3nc2N2CC(C)OC(C)C2)c1` (stereo not drawn), the cytotoxicity is 59.3% (active). For `CCOC(=O)COC(=O)c1ccc(O)cc1`, the cytotoxicity is 1.8%.

Consider `CC(C)(O)c1cc(=O)sc2nc3ccccc3n12`, for which the cytotoxicity was -10.2%. In the case of `O=C(c1c(O)c2ccccc2oc1=O)C1CCC1` it was 6.1%.

`Cc1cc(C(=O)CSc2nnc(-c3ccccc3)n2C)c(C)n1C`: the cytotoxicity is 16.6%. `COc1ccccc1-c1nnc(NC(=O)c2ccc(S(=O)(=O)N(C)C)cc2)o1`: the cytotoxicity was -3.2%. In the case of `CCOc1ccc2noc3c2c1C(=O)c1ccccc1-3` it was 23.3%; in that of `O=C(c1ccc(Cl)cc1)c1ccc(OCC(O)CN2CCOCC2)cc1` (stereo not drawn), 2.3%. `CC(C)(C)OC(=O)N1CCC[C@H]1C(=O)NCC1CCC(C(=O)O)CC1` (stereo partly drawn): the cytotoxicity was 7.4%. In the case of `COC(=O)C1=C(C)NC(=O)C1(NC(=O)CN1CCCC1=O)C(F)(F)F` (stereo not drawn) it was 13.1%. Regarding `COc1cc([C@@H]2c3cc4c(cc3[C@H](O)[C@H]3COC(=O)[C@H]23)OCO4)cc(OC)c1OC`, the cytotoxicity was 70% (active). In the case of `COc1ccc2nc3sc(C(=O)NCc4cccs4)c(N)c3cc2c1`, the cytotoxicity was 5.5%. In the case of `O=C(Nc1ccc2c(c1)OCCO2)c1ccc(Br)c(S(=O)(=O)N2CCOCC2)c1` it was -7.9%; in that of `CCc1oc(C(=O)O)cc1CN(CC)CC`, -3.6%.

As for `Fc1ccc2[nH]c3c(N4CCN(C5CCCCC5)CC4)ncnc3c2c1`, the cytotoxicity is 23.3%. In the case of `CSc1nc2cc(Cl)ccc2s1` it was -3.5%; in that of `COC(=O)Cc1cc(=O)n(-c2nc3ccccc3s2)[nH]1`, 87.9% (active). Turning to `Cc1cccc(Cn2c(SCCN3CCCCC3)nc3c2c(=O)[nH]c(=O)n3C)c1`, the cytotoxicity was -3.8%. `COCCOC(=O)c1[nH]c2c(c1C)C(=O)CC(c1cc(OC)ccc1OC)C2` (stereo not drawn): the cytotoxicity is -6.8%. Take `Cc1n[nH]c(C)c1S(=O)(=O)N1CCN(C(=O)c2ccco2)CC1`: the cytotoxicity is 4%.

Regarding `CCc1ccccc1NC(=O)CN(C)C(=O)CN1C(=O)NC2(CCCCCC2)C1=O`, the cytotoxicity is 2.1%. As to `CCc1cc(C(=O)Cc2cnn(-c3ccccc3)c2)c(O)cc1O`, the cytotoxicity was 6.7%. Take `CC(=O)Oc1c(Cl)c(N2CCOCC2)c(OC(C)=O)c2ccccc12`: the cytotoxicity was -27.5%. As for `CCOC(=O)c1cnc(=O)[nH]c1C`, the cytotoxicity is 1.1%. Take `CCn1c(SCC(=O)c2cc(OC)ccc2OC)nnc1C1CC1`: the cytotoxicity was 4.1%.

For `Oc1ccc(Nc2nc(NCC3CCCO3)c3ccccc3n2)cc1` (stereo not drawn), the cytotoxicity was 46.8%. In the case of `Cn1nccc1C(=O)OCC(=O)Nc1nc(-c2ccccc2)cs1` it was -24.7%. For the compound `CC(=O)N1CCN(c2nc(CC(C)C)c3c(c2C#N)CCC3)CC1`, the cytotoxicity is 2%. Consider `CCOc1ccc(NC(=O)N2CCC(n3c(=O)[nH]c4ccccc43)CC2)cc1`, for which the cytotoxicity was -0.2%. Consider `CCC(=O)O[C@@H]1CC(=O)O[C@H](C)CC=CC=C[C@@H](O)[C@H](C)C[C@H](CC=O)[C@H](O[C@H]2O[C@H](C)[C@@H](O[C@H]3C[C@@](C)(O)[C@@H](OC(=O)CC)[C@H](C)O3)[C@H](N(C)C)[C@H]2O)[C@H]1OC`, for which the cytotoxicity is -0.4%. With `O=C(CCCn1c(=S)[nH]c2cc3c(cc2c1=O)OCO3)N1CCN(c2ccccc2)CC1`, the cytotoxicity is -7.8%. Regarding `Cc1ccc(C)c(S(=O)(=O)C(C#N)c2nc3ccccc3nc2N2CCCC2)c1` (stereo not drawn), the cytotoxicity was 14.7%. For `Cc1cccc(-c2nnc(NC(=O)c3ccc(Cl)cc3)o2)c1`, the cytotoxicity was 87.9% (active). For the compound `OC1C[N+]2(CCCCC2)C1`, the cytotoxicity was -0.4%. As for `Cc1nc(NC2=NCN(Cc3cccnc3)CN2)nc2ccccc12`, the cytotoxicity is 6.2%. As for `CCOC(=O)c1ccc(N2C(=O)CC(Sc3nnc(C)s3)C2=O)cc1` (stereo not drawn), the cytotoxicity was -5.1%. In the case of `COC(=O)c1ccccc1NC(=O)CSc1nc(-c2ccco2)cc(C(F)(F)F)n1`, the cytotoxicity is 51.7% (active). Turning to `Cc1nc(Nc2nc(-c3ccccc3)cc(=O)[nH]2)nc2ccccc12`, the cytotoxicity is 68.2% (active).

With `CCSc1nnc([C@@H]2CCCN2C(=O)OC(C)(C)C)o1`, the cytotoxicity was -8.4%.

For the compound `Cc1ccc(S(=O)(=O)c2c(C)nn(C(C)(C)C)c2OC(=O)C2CCCC2)cc1`, the cytotoxicity is -5.1%. Consider `Cc1ccc(-c2nnn(CC(=O)Nc3ccc(S(=O)(=O)N4CCC(C)CC4)cc3)n2)cc1`, for which the cytotoxicity is -2.5%. On to `CC(=O)c1ccc(NC(=O)C2CCCNC2=O)cc1` (stereo not drawn), for which the cytotoxicity was -14.4%. Take `Cc1ccc2c(c1)c1ncnc(N3CCOCC3)c1n2C`: the cytotoxicity was -7.1%. As for `Cn1c(NCCCN2CCOCC2)nc2c1c(=O)n(Cc1ccc(Cl)cc1Cl)c(=O)n2C`, the cytotoxicity was 50.6% (active). In the case of `Cc1cccc(S(=O)(=O)C(C#N)c2nc3ccccc3nc2N2CCCC2)c1` (stereo not drawn) it was -13.4%.

As for `Cc1nnc(SC(=O)N2c3ccccc3Sc3ccccc32)s1`, the cytotoxicity is -0.5%. As for `CCn1c2ccccc2c2cc(Nc3cc(C)nc4ncnn34)ccc21`, the cytotoxicity was 74.4% (active). As for `C=C(C)COc1ccc(-c2nc(N)ncc2Oc2ccccc2OC)c(O)c1`, the cytotoxicity was -4.5%.

Consider `CN(CCOC(=O)c1ccc2c(c1)OCCO2)Cc1ccccc1`, for which the cytotoxicity was -8%. Consider `Cc1ccc(C2C=C(c3ccccc3OC(F)F)Nc3ncnn32)cc1` (stereo not drawn), for which the cytotoxicity is -1.8%.

With `CCCc1cc(C(=O)Cc2ccc(C(=O)OCC)o2)c(O)cc1O`, the cytotoxicity was 24.5%. Regarding `CCOc1cc(CNc2ncnc3nc[nH]c23)ccc1OC`, the cytotoxicity was 6.5%.

For `c1ccc(-c2nnc3sc(-c4csc5c4CCCC5)nn23)cc1`, the cytotoxicity is 71.6% (active). For `CCCCNS(=O)(=O)c1ccc2nc(SCC(=O)Nc3sccc3C#N)[nH]c2c1`, the cytotoxicity is 80.6% (active). Regarding `CCOC(=O)c1c(NC(=O)c2nn(CC)cc2Br)sc2c1CCCCC2`, the cytotoxicity is 16.9%. For the compound `Cc1nn(-c2cccc(C(F)(F)F)c2)c(Cl)c1/C=N/n1cnnc1`, the cytotoxicity was 3.5%.

Take `COc1ccc(O)c(-c2[nH]ncc2C(=O)c2ccccc2C)c1`: the cytotoxicity is 2.7%.

Turning to `COc1cccc2cc(C(=O)C3=C(O)C(=O)N(CCCN4CCOCC4)C3c3ccncc3)oc12` (stereo not drawn), the cytotoxicity was 3.9%.

On to `N#CC1=C(N)n2c(s/c(=C\c3ccco3)c2=O)=C(C#N)C1c1ccco1` (stereo not drawn), for which the cytotoxicity was 5.8%. In the case of `O=C(O)c1cc(C(=O)O)c(-c2ccccc2)c(C(=O)O)c1` it was -12.8%; in that of `N#CC(C(=O)NCc1ccccc1)c1nc2ccccc2nc1N1CCCC1` (stereo not drawn), 8.4%. Turning to `O=C(CCNC(=O)Cn1ccc2ccccc2c1=O)NCCCN1CCN(c2ccccc2F)CC1`, the cytotoxicity was -16.9%. `CC(C)OC(=O)c1cc(=O)[nH]c2ccccc12`: the cytotoxicity was 13.4%.

Regarding `Cc1ccc(Cl)cc1N1CCN(C(=O)c2cn(C)c(=O)c3c2c2ccccc2n3C)CC1`, the cytotoxicity was 110% (active). On to `O=C(CN1CCN(c2ccccn2)CC1)N1c2ccccc2Sc2ccc(C(F)(F)F)cc21`, for which the cytotoxicity is 17%. For `COc1ccc(C(=O)N2CCc3cc(OC)c(OC)cc3C2)cc1OC`, the cytotoxicity is -3.5%. For `O=S(=O)(Cc1ccccc1)N1CCn2c(nc3ccccc32)C1`, the cytotoxicity was 9.3%. Consider `O=C(Cn1cc2c(n1)CCCC2)Nc1ccccc1Cl`, for which the cytotoxicity is -7.1%.

Consider `Cc1cccc(N(CC(=O)NCc2ccccc2)C(=O)Cn2nnc(-c3ccc(C)o3)n2)c1`, for which the cytotoxicity is -14.9%. For the compound `COc1cc2nc(N3CCN(C(=O)c4ccco4)CC3)nc(N)c2cc1OC`, the cytotoxicity is 90.2% (active).
